Tau fluor cs: counter-screen for tau fibril formation inhibitors; tau K18 P301L Alexa594 fluorescence, heparin fibrillization; 280,000 compounds, 0.93% hits; Potency, µM (top dose mostly 57.7 µM), for the others: at the highest dose activity change, negative = decrease; also: nearly all actives have a fitted effect of over 55% in size
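Human K18 P301L tau (15 uM unlabeled plus 0.24 uM Alexa 594-labeled, final) in 100 mM sodium acetate pH 7 was mixed with compound and 20 uM heparin and incubated 6 hr at 37 C.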
ALDH1A1 block: inhibitors of human aldehyde dehydrogenase 1A1; AID 1030; Potency, µM (top dose mostly 75.3 µM), without a hit: at the highest dose activity, negative = inhibition, actives largely listed as inhibitors; Purified ALDH1A1, NADH fluorescence, propionaldehyde substrate; 220,000 compounds, 7.3% hits; P00352; active = well fitted inhibition curve with a large enough effect, not every such curve was filed as active; inconclusive = small, poorly fitted or top-dose-only effect, or another doubt; inactive = no such curve, though single readings can be large or run the other way;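 also: plate controls were no enzyme wells and a reference inhibitor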
Target sequence (P00352 whole entry, looked up): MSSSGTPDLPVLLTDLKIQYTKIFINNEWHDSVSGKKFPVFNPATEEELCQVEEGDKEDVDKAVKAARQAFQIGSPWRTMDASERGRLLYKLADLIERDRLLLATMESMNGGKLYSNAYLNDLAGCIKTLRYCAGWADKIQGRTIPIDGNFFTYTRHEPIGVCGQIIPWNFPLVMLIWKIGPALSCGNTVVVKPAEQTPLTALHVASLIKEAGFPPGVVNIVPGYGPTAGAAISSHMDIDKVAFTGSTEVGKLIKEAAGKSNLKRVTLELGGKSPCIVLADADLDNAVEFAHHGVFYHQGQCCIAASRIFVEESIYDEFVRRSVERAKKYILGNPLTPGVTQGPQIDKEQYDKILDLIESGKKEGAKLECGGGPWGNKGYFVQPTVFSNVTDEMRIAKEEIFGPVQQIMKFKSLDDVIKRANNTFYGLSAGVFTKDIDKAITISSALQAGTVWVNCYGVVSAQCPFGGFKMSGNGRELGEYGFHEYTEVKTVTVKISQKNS
HPGD inh: blocks human HPGD enzyme activity; purified HPGD, NADH fluorescence kinetic, PGE2 substrate; Potency, µM, inactives show at the top dose activity change, negative = inhibition, most hits filed as inhibitors; 150,000 compounds, 4.3% hits; AID 894; active = well fitted inhibition curve with a large enough effect, not every such curve was filed as active; inconclusive = small, poorly fitted or top-dose-only effect, or another doubt; inactive = no such curve, though single readings can be large or run the other way
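NADH formation kinetics: reaction with 30 uM PGE2 and 1 mM NAD+ (final), 20 nM enzyme, Tris-HCl pH 8 with Tween 20, after 15 min compound preincubation at room temperature. Fluorescence change, last versus first of five reads.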
Tau fibril ThT: tau fibrillization inhibition (ThT binding); recombinant tau K18 P301L (four-repeat tau fragment), heparin-induced fibrillization, ThT fluorescence; Potency, µM (doses to about 57.4 µM), for the others: at the highest dose activity, negative = inhibition, hits mostly inhibitors; 270,000 compounds, 2.1% hits; also: nearly all actives have a fitted effect of over 55% in size
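Tau K18 P301L fragment (15 uM unlabeled plus 0.24 uM Alexa 594-labeled) in 100 mM sodium acetate pH 7 with compound, fibrillization induced by 20 uM heparin for 6 hr at 37 C. Thioflavin T (30 uM) added, fluorescence read after 1 hr (ex 450, em 510 nm).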
Tau FP inhib: tau fibrillization inhibition (FP); Potency, µM (doses to about 57.7 µM), for the others: at the highest dose activity, negative = inhibition, hits mostly inhibitors; 280,000 compounds, 0.39% hits; P10636; K18 P301L tau heparin fibrillization, Alexa594 FP, 6 h; also: nearly all actives have a fitted effect of over 55% in size
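Human tau K18 […] P301L fragment, 15 uM unlabeled plus 0.24 uM Alexa 594-labeled tau (final), with compound and 20 uM heparin in 100 mM sodium acetate pH 7; 6 hr at 37 C, then Alexa 594 FP read.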
NPSR antag: antagonists of human neuropeptide S receptor cAMP signaling | Q6W5P4 | CHO-NPSR cells, cAMP TR-FRET, antagonist mode | Potency, µM (top dose mostly 38.3 µM), for inactives: top-dose activity change, negative = inhibition, most hits filed as inhibitors | 220,000 compounds, 1% hits | AID 1461; also: nearly all actives have a fitted effect of over 50% in size
* marks the source's active call; other numbers are inactive results; ! = not active in a repeat; [ ] = dose if it differs, or a comment. Sampled rows, rich in hits. Any-hit rate of the full collection: about 9.5%. Unless noted, calls follow the shape of the dose curve; as a rule, active = well fitted curve in the direction sought with a large enough effect; inconclusive = small, poorly fitted or top-dose-only effect, or another doubt; inactive = no such curve, though single readings can be large; an effect the other way counts as inactive or inconclusive. Unless noted, % is scaled to controls: 0 for no effect and ±100 for the full control effect; potency is read from the fitted curve at half-maximal effect.

CCOc1ccc(NC2C=CS(=O)(=O)C2)cc1 (centres undefined) was read as Tau fluor cs -17%, ALDH1A1 block inconclusive, HPGD inh -9%, Tau fibril ThT 35µM*, Tau FP inhib 0% and NPSR antag -10%[46.1 µM].
For CCc1nc2ccc(C(=O)NCCc3ccc(SC)cc3)cc2nc1CC the results were Tau fluor cs -10%, Tau fibril ThT -15% and Tau FP inhib -17%.
CC(C)c1ccc(NC(=O)C(c2ccc3c(c2)OCO3)N2CCN(C(=O)c3ccco3)CC2)cc1 (centres undefined) was read as Tau fluor cs -17%, ALDH1A1 block inconclusive, HPGD inh -24%, Tau fibril ThT -13%, Tau FP inhib 1% and NPSR antag inconclusive.
Cc1ccc(CN(C(=O)c2ccccc2F)c2ccccn2)o1 was read as Tau fluor cs -8%, Tau fibril ThT -14% and Tau FP inhib -4%.
O=C(CCSc1nc(-c2ccco2)cc(C(F)(F)F)n1)Nc1cccc(O)c1 was read as Tau fluor cs inconclusive, Tau fibril ThT -7% and Tau FP inhib inconclusive.
For CCOC(Cn1c(SCc2cc(C(C)=O)ccc2OC)nc2ccccc2c1=O)OCC the results were Tau fluor cs -3%, ALDH1A1 block inconclusive, Tau fibril ThT 1%, Tau FP inhib -2% and NPSR antag -19%[46.1 µM].
For CCn1c(=O)cc(OCC(=O)N2CCCCCC2)c2ccccc21 the results were Tau fluor cs 3%, ALDH1A1 block inconclusive, HPGD inh 32µM*, Tau fibril ThT -8%, Tau FP inhib -1% and NPSR antag -1%[46.1 µM].
`CCCCn1c(/N=C/c2ccc(N(C)C)cc2)nc2ccccc21` gave Tau fluor cs -3%, ALDH1A1 block 2.8µM*, HPGD inh -16%, Tau fibril ThT -3%, Tau FP inhib -3% and NPSR antag inconclusive.
For S[C@@H]1CCCN(Cc2ccccc2)C1 the results were ALDH1A1 block -8%[13.5 µM] and HPGD inh -1%.
`CC(=O)Nc1ccc(S(=O)(=O)NCC2CCC(C(=O)N3CCCCCC3)CC2)cc1` (centres undefined) gave Tau fluor cs 7%, ALDH1A1 block 22µM*, HPGD inh 7.1µM*, Tau fibril ThT 3%, Tau FP inhib 5% and NPSR antag -12%[46.1 µM].
For COc1ccc(Cl)cc1NC(=O)COC(=O)CC(C)(C)CC1=NS(=O)(=O)c2ccccc2N1 the results were Tau fluor cs inconclusive, Tau fibril ThT 10% and Tau FP inhib inconclusive.
`CN(C)S(=O)(=O)c1cccc(NC(=O)COC(=O)/C=C/c2ccco2)c1` gave Tau fluor cs -5%, ALDH1A1 block -7%, HPGD inh -15%, Tau fibril ThT -4%, Tau FP inhib -7% and NPSR antag 10%.
Cc1cc(C=O)c(C)n1-c1sc2c(c1C(=O)O)CCCC2 was read as Tau fluor cs 7%, ALDH1A1 block 4%, HPGD inh 0%, Tau fibril ThT 0%, Tau FP inhib -3% and NPSR antag 9%.
For CC1=CC(c2ccccc2)n2nc(NS(=O)(=O)c3ccc(C)cc3)nc2N1 (centres undefined) the results were Tau fluor cs inconclusive, ALDH1A1 block 0.63µM*, HPGD inh inconclusive, Tau fibril ThT 11µM*, Tau FP inhib inconclusive and NPSR antag -9%[46.1 µM].
For COc1nc(NC23CC4CC(CC(C4)C2)C3)nc(OC)n1 the results were Tau fluor cs -14%, ALDH1A1 block 25µM*, HPGD inh -10%, Tau fibril ThT -13%, Tau FP inhib -6% and NPSR antag -21%[46.1 µM].
Screening C/C(=N/NC(=O)CNC(=O)CCc1ccccc1)c1ccc(Cl)c(Cl)c1 returned Tau fluor cs -4%, Tau fibril ThT -2%, Tau FP inhib -8% and NPSR antag -1%.
For Cc1ccc(NC(=O)c2cc3c(s2)CCC3)cc1S(=O)(=O)N1CCOCC1 the results were Tau fluor cs inconclusive, ALDH1A1 block 1.1µM*, HPGD inh -9%, Tau fibril ThT -6%, Tau FP inhib -7% and NPSR antag -23%[46.1 µM].
